Experimental data from PubChem BioAssay AID1259415 (National Center for Advancing Translational Sciences (NCATS), 2018).
Among all 410,000 compounds or so, about 18,000 (4.4%) were called active. About 7% were inconclusive and are not listed. Cut-off read from the data, not from the text of the source: active = activity change below about -60%; inconclusive = no clear call, values can overlap the other calls; inactive = above about -39%. The full list was thinned out, with actives kept by preference.

Assay: qHTS Assay for inhibitors of the human cytomegalovirus (HCMV)
Settings: HFF cells, HCMV-luciferase reporter, 72 h; at 57.5 µM; hits give low values
Summary of the method: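 Inhibition of viral replication was scored as loss of reporter luminescence in HFFs infected with HCMV-luciferase (MOI 1 PFU/cell) for 72 h; compounds tested at 2 doses, normalized to buffer and Salinomycin controls.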
% is set by controls: 0 for no effect and ±100 for the full control effect.

SMILES	activity change, negative = inhibition
O=c1oc2ccccc2cc1-c1csc(Nc2ccc(O)cc2)n1	-87.2% (active)
COC(=O)c1ccc(NC(=O)c2cc(S(=O)(=O)N3CCC(C)CC3)cn2C)cc1	-7.89% (inactive)
COc1ccc(N2CCN(S(=O)(=O)c3ccc(-c4coc(C)n4)cc3)CC2)cc1	-11.2% (inactive)
CCOC(=O)Nc1ccc2c(c1)N(C(=O)CCN1CCN(CCO)CC1)c1ccccc1CC2	-20.5% (inactive)
CC(=O)N1CCSc2ccc(S(=O)(=O)N3CCC(C)CC3)cc21	-33.3% (inactive)
O=C(CCSCc1cccc(F)c1)NCc1ccccc1	-2.8% (inactive)
O=C1CC(c2ccccc2)=NN1c1ccc([N+](=O)[O-])cc1	-78% (active)
CCC1(C)CC(=O)c2c(ccc3oc(C(=O)Nc4ccc(C(C)=O)cc4)c(C)c23)O1 (stereo unspecified)	-8.87% (inactive)
Cn1c(=O)oc2cc(S(=O)(=O)NCCC(=O)NCc3ccccc3Cl)ccc21	-30.3% (inactive)
COC(C(=O)NCc1ccccc1C)c1ccccc1 (stereo unspecified)	-7.11% (inactive)
COc1ccc(CNC(=O)C2=Cc3cccc(OC)c3OC2)cc1OC	-2.4% (inactive)
COc1ccc(Cn2c(C(=O)O)c(CNCCc3cccs3)c3ccc(OC)cc32)cc1	-4.9% (inactive)
CC(=O)c1c(C)[nH]c(C(=O)COc2ccc3c(C)cc(=O)oc3c2)c1C	-31.5% (inactive)
COc1cc(Cl)c(NC(=O)C(NS(=O)(=O)c2cccs2)C(C)C)c(OC)c1 (stereo unspecified)	-10.2% (inactive)
O=C(N/C(=C\c1ccc(O)cc1)C(=O)N1CCCCC1)c1ccccc1	-16.2% (inactive)
CN(CCCC(=O)Nc1nccs1)S(=O)(=O)c1ccc(Cl)cc1	-64.7% (active)
CC(C)(C)c1ccc(C(=O)N2CCC(c3nc(-c4ccc(S(=O)(=O)N5CCCC5)cc4)no3)CC2)cc1	-35.7% (inactive)
Cc1ccc(Cc2cnc(NC(=O)/C(C#N)=C/c3ccc(-c4cccc([N+](=O)[O-])c4)o3)s2)cc1	-61.6% (active)
O=C(CCCn1c(=O)c2cccn2c2cccnc21)NCc1ccc(F)cc1	-18% (inactive)
N#C/C(=C\c1ccc(-c2cccc([N+](=O)[O-])c2)o1)C(=O)NCCN1CCOCC1	-67.8% (active)
O=C(COc1ccccc1F)Nc1ccc(C(=O)OCc2cc(=O)n3nc(C4CC4)sc3n2)cc1	10.3% (inactive)
Oc1c(Cl)cc(Cl)c(Cl)c1Cc1c(O)c(Cl)cc(Cl)c1Cl	-95.4% (active)
O=C(Nc1cccc(-c2nc3ccccc3o2)c1)c1cccc(Br)c1	-11.9% (inactive)

SMILES	activity change, negative = inhibition
Cc1ccc(Cl)cc1NC(=O)CCS(=O)(=O)c1ccc(Br)s1	-33.6% (inactive)
CCOC(=O)C(CCOc1cccc(CC)c1)C(=O)OCC	-23.8% (inactive)
COc1ccc(CCNC(=O)c2ccc3c(c2)nc(C)n3-c2ccc(Br)cc2)cc1OC	-16.1% (inactive)
CC(C)(C)c1ccc(C(=O)NCc2nnc(SCC(=O)N3CCCc4ccccc43)n2-c2ccccc2)cc1	-18.4% (inactive)
CC1CN(C(=O)N2CCC(C(=O)NCc3ccco3)CC2)c2cc(Cl)ccc2O1 (stereo unspecified)	-3.73% (inactive)
COc1ccc(NC(=O)CSC2=Nc3ccccc3C3=NC(CC(=O)NCc4ccccc4OC)C(=O)N23)cc1Cl (stereo unspecified)	17.7% (inactive)
O=C(Nc1ccccc1Cl)N1CCC(CN2CCCCC2)CC1	-10.2% (inactive)
C[C@H]1Cn2cnc(C(=O)N[C@H](C)c3ccccc3)c2C(=O)N1	-3.07% (inactive)
COc1ccc(S(=O)(=O)N2CCCCC2)cc1NC(=O)COc1ccccc1	-25.1% (inactive)
COc1ccc(C(=O)c2oc3ccccc3c2NC(=O)COc2cccc(C)c2)cc1	9.86% (inactive)
CCc1cccc(-n2nnc(-c3nsc(NC(=O)c4ccc(C)cc4)n3)c2C)c1	-39.1% (inactive)
CCn1cc2nc(SCc3ccccc3Cl)n(CCc3ccccc3)c(=O)c2n1	-14.7% (inactive)
Cc1ccccc1NC(=S)N(CCCN1CCOCC1)Cc1cccs1	-30.9% (inactive)
CC(=O)Nc1ccc(-c2csc(NC(=O)Nc3ccccc3)n2)cc1	-99.1% (active)
COc1ccccc1CC(=O)Nc1ccc(S(=O)(=O)N2CCCC2)cc1	-14.7% (inactive)
Cc1csc2nc(COC(=O)c3ccc(NC(=O)COc4ccccc4F)cc3)cc(=O)n12	14.4% (inactive)
Cc1cc(Cl)c(S(=O)(=O)Nc2ccc3c(c2)OCCO3)cc1OCC(N)=O	-65.5% (active)
O=C(c1cccc(F)c1)N1CCN(c2ccc([N+](=O)[O-])c3cccnc23)CC1	-7.42% (inactive)
CCn1c2ccccc2c2nnc(N3CCN(c4cc(C)ccc4C)CC3)nc21	-34% (inactive)
Oc1ccccc1-c1cc(-c2ccc(Cl)cc2)n[nH]1	-20.6% (inactive)
Cc1ccc(C)c(C(O)c2ncc(-c3cccc4ccccc34)[nH]2)c1 (stereo unspecified)	4.52% (inactive)
COc1cc(NC(=O)Cn2c(=O)n(Cc3ccco3)c(=O)c3oc4ccccc4c32)cc(OC)c1	-18.5% (inactive)
CCn1c(CN2CCC(C)CC2)nc2cc(NC(=O)c3ccccc3[N+](=O)[O-])ccc21	-37.4% (inactive)
